Among the data in PubChem BioAssay AID449728 (The Scripps Research Institute Molecular Screening Center, 2010) are inhibition values, retold here.

The whole screen tested about 330,000 compounds, of which about 900 (0.27%) were called active.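 Rule for the calls: active = inhibition above the campaign's mean inhibition across all tested compounds plus 3 SD (cut at about 9.9% in these data); inactive = the rest.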 What follows is part of a selection rich in actives, with near analogues and random picks from the rest.

This assay in a line: bacterial viability reduction in E. coli – absorbance, OD600, counter-screen for AddAB inhibitor project, primary screen (AID 449728). The note with it: E. coli V3065 growth, 18 h, at 11.9 µM, active compounds read high.
In general, inhibition refers to the drop in the measured response relative to a control, in per cent. For the compound `COCCNC(=O)CN1C2CCC1CC(O)(c1cccnc1)C2` (stereo not given), the inhibition is -3.36% (inactive).

Take `C/C(=N/O)c1ccc2ccc3ccccc3c2c1`: the inhibition is 1.2% (inactive).

For `O=[N+]([O-])c1cnc2ccc3ccccc3c2c1`, the inhibition was 53.1% (active).

In the case of `O=c1[nH]c(=O)n(-c2ccc(F)cc2)c(O)c1C=NCCN1CCCCC1`, the inhibition is -0.49% (inactive).

As for `Cc1ccc(-n2c(-c3ccc([N+](=O)[O-])cc3)nc3ccccc3c2=O)cc1`, the inhibition was -0.79% (inactive).
